From PubChem BioAssay
IMPase Li cell: membrane-permeable IMPase blocker, potentiated with lithium; CHO-M1 cells, IP1 TR-FRET (IP-One), carbachol + lithium; Potency, µM (series often up to 59.4 µM), for the others: at the highest dose activity, negative = IMPase inhibition, most hits filed as inhibitors; 210,000 compounds, 0.35% hits;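 note: IP1 builds up when IMPase is blocked and the TR-FRET signal falls; potency is the fitted concentration of half-maximal effect; plate controls were basal vehicle for no effect and high inhibitor control for full effect; nearly all actives have a fitted effect of over 50% in size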
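CHO-M1, 2000 cells/well, 16–30 h culture; cpd + low Li+, 30 min 37C; lysis with d2-IP1/Eu-anti-IP1 Ab, 10 min RT; TR-FRET 665/620 ratio and 620 channel; AC50 via Hill.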
IMPase cell inh: cell-permeable inhibitors of inositol monophosphatase (IMPase). CHO-M1 cells, IP1 accumulation, HTRF TR-FRET ratio. inhibition (IP1 accumulation), % at 46.1 µM. 120,000 tested, under 10 active. AID 901; active = well fitted curve in the direction sought with a large enough effect in the signal ratio, not every such curve was filed as active; inconclusive = small, poorly fitted or top-dose-only effect, or a change in a side signal; inactive = no such curve, though single readings can be large or run the other way; the % refers to the signal ratio;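 note: cells stimulated with carbachol in lithium chloride buffer; plate controls were DMSO basal wells for no effect and reference inhibitor wells for full effect; higher means more IMPase inhibition seen as more IP1 and lower FRET ratio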
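CHO-M1 cells (CHO stably expressing M1 receptor), compound up to 46 uM final, stimulated with carbachol (50 uM as added) in buffer with 50mM LiCl, pH 7.4, 30 min at 37C. Cytosolic IP1 read by TR-FRET; AC50 from Hill fits.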
ALOX15B inhib: 15-hLO-2 (ALOX15B) enzyme inhibition; Potency, µM (doses to about 57.1 µM), for inactives: at the top dose activity change, negative = inhibition, usual class: inhibitors; 110,000 compounds, 0.56% hits; AID 881; O15296; purified 15hLO-2, xylenol orange hydroperoxide absorbance; note: potency is the fitted concentration of half-maximal effect; nearly all actives have a fitted effect of over 60% in size
Target sequence (O15296 whole entry, looked up): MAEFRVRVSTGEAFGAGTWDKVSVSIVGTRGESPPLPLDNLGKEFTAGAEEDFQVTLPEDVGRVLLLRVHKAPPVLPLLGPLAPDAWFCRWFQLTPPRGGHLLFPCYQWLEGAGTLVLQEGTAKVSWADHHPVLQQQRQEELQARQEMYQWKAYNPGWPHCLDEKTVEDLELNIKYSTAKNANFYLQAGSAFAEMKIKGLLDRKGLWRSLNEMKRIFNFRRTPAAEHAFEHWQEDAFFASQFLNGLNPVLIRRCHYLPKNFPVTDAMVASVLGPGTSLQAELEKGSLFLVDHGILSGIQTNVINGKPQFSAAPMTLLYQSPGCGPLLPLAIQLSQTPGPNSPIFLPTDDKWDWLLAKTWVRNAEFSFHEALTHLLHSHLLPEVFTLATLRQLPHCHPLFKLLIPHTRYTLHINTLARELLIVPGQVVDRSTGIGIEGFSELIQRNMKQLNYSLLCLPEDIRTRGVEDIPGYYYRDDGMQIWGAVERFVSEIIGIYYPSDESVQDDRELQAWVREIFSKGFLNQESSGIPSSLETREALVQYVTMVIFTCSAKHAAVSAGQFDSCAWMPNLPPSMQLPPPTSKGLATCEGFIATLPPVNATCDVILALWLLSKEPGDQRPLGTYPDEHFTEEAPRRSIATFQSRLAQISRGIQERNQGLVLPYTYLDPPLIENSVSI
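Screening format was qHTS against 50 nM purified 15hLO-2 in Hepes pH 7.5 with detergent. Activity follows hydroperoxide formation from 45 uM arachidonic acid, measured as 573:405 nm absorbance ratio of the ferric-xylenol orange complex.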
ALOX12 inhib: blocks human 12-lipoxygenase activity | 150,000 compounds, 0.12% hits | P18054 | purified 12-hLO, xylenol orange hydroperoxide absorbance | Potency, µM (highest dose often 57.1 µM), inactives show top-dose activity change, negative = inhibition, actives largely listed as inhibitors; note: potency is the fitted concentration of half-maximal effect; nearly all actives have a fitted effect of over 55% in size
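150 nM 12hLO, 25 mM Hepes pH 7.0 + 0.01% Triton X-100; cpd preinc 15 min RT; 40 uM arachidonic acid, 30 min RT; Fe-XO 30 min; A573/A405 ratio as read-out.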
PNC assembly inh: inhibitors of perinucleolar compartment assembly; PC3M PTB-GFP, PNC prevalence imaging, 16 h; hits give low values; activity change (PNC), negative = inhibition, % at 10 µM; 140,000 compounds, 3.1% hits; AID 2417;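 active = readout at or below -70, meaning at least 70% loss of cells showing the perinucleolar compartment, a nuclear body marking cancer cells; inconclusive = readout between -30 and a set limit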;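 note: plate controls were DMSO wells for no effect and camptothecin positive control wells for full effect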
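Read-out is percentage of cells bearing a perinucleolar compartment, from automated 20x imaging of fixed, Hoechst-stained PC3M PTB-GFP cells. Cells were seeded 4 h, then exposed 16 h to compound (23 nl of library stock) in duplicate plates.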
HPGD inh: HPGD (human) dehydrogenase inhibition. P15428. purified HPGD, NADH fluorescence kinetic, PGE2 substrate. Potency, µM, inactives show top-dose activity change, negative = inhibition, actives largely listed as inhibitors. 150,000 compounds, 4.3% hits. AID 894; active = well fitted inhibition curve with a large enough effect, not every such curve was filed as active; inconclusive = small, poorly fitted or top-dose-only effect, or another doubt; inactive = no such curve, though single readings can be large or run the other way; note: potency is the fitted concentration of half-maximal effect
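NADH formation kinetics: reaction with 30 uM PGE2 and 1 mM NAD+ (final), 20 nM enzyme, Tris-HCl pH 8 with Tween 20, after 15 min compound preincubation at room temperature. Fluorescence change, last versus first of five reads.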
The depositor's hits bear a star; u = inconclusive; x = not tested or not shown; [ ] = remark or other dose. Most compounds without a hit are left out; they make up all but 5.4% or so of the library. Unless noted, calls come from the whole dose curve; as a rule, active = well fitted curve in the direction sought with a large enough effect; inconclusive = small, poorly fitted or top-dose-only effect, or another doubt; inactive = no such curve, though single readings can be large; an effect the other way counts as inactive or inconclusive. Unless noted, % is set by controls: 0 for no effect and ±100 for the full control effect.

SMILES	IMPase Li cell	IMPase cell inh	ALOX15B inhib	ALOX12 inhib	PNC assembly inh	HPGD inh
COC(=O)c1ccccc1NC(=O)CSc1n[nH]c(-c2cccnc2)n1	1%	x	x	x	x	x
Cc1ccc(C(C)C)c(OCc2ccc(-c3nnco3)cc2)c1	37%[38.3 µM]	10	15%	-14%	42	10µM*
Cc1nn(-c2ccccc2Cl)c(Cl)c1/C=N/Nc1cccc(C(=O)O)c1	6%	-1	x	-6%	-23	13µM*
COc1ccc(NS(=O)(=O)c2cccc(-c3nnc4n3CCCCC4)c2)cc1	7%[38.3 µM]	u	-3%	2%	4	-9%
CCOC(=O)C(C(C)=O)=C1SC2CS(=O)(=O)CC2S1 (stereo not given)	-7%[38.3 µM]	-12	-9%	3%	-127*	-11%
Fc1ccc(N/N=C2/CC(c3ccccc3)Oc3ccccc32)c(F)c1 (stereo not given)	14%	x	x	u	-94*	-29%
OC[C@H]1NC[C@H](O)[C@@H](O)[C@H]1O	2%	-2	6%	6%	x	-11%
CCCCCNC(=O)c1c[nH]c2ccc(S(=O)(=O)N3CCC4(CC3)OCCO4)cc2c1=O	-1%	x	x	-1%	-113*	u
CCc1ccc(NC(=O)C2CCN(S(=O)(=O)c3c(C)[nH]c(=O)[nH]c3=O)CC2)cc1	3%[38.3 µM]	3	-3%	-15%	71	-3%
S=C(NCc1ccco1)Nc1ccccc1	5%	x	x	x	x	x
CC1CCN(c2c(NCC3CCC(C(=O)N4CCCCC4)CC3)c(=O)c2=O)CC1 (stereo not given)	-6%[38.3 µM]	1	1%	-5%	11	0.5µM*
COC[C@H]1O[C@@H](c2c(OC)cc(OC)cc2OC)[C@H](OC)[C@@H](OC)[C@@H]1OC	55%	x	x	x	x	-10%
CCOC(=O)c1c(Nc2cc(C)cc(C)c2)nnc(-c2ccccc2)c1-c1ccccc1	x	6	x	x	x	x
Cc1ccc(S(=O)(=O)N2CC=C(c3ccc(F)cc3)CC2)cc1	3%	1	x	2%	-80*	-14%
Cc1cccc(/C(N)=N/OC(=O)C23CC4CC(CC(C4)C2)C3)c1	-4%	x	x	-1%	-114*	-20%
CCN(CC)c1ccc(C(=O)O)cc1	4%	4	x	1%	10	-6%
COC(=O)c1sc(S(=O)(=O)NCc2cccs2)c(C(=O)OC)c1C	18%	4	2%	-7%	-111*	-17%
O=S(=O)(Nc1cccc(S(=O)(=O)N2CCOCC2)c1)c1ccc(Cl)s1	-2%	x	x	x	x	x
COc1ccc(C(=O)O/N=C(\N)c2ccccc2)c(OC)c1	-1%	x	x	1%	3	14µM*
N/C(=N\OC(=O)Oc1ccccc1)c1ccc([N+](=O)[O-])cc1	-2%	x	x	-4%	-121*	-2%
C=CCSc1nnc(-c2ccc(Cl)cc2Cl)o1	12%[38.3 µM]	-5	-2%	-13%	13	11µM*
COc1ccc(NC(=O)C=C(C)C)cc1Cl	-21%[38.3 µM]	24	6%	-15%	32	18µM*
O=C(Nc1cc(Cl)ccc1N1CCCCC1)c1cccs1	49%[38.3 µM]	6	8%	3%	-88*	-13%
COc1cccc(C(=O)CC2(O)C(=O)Nc3ccc(Cl)cc32)c1 (stereo not given)	x	13	x	x	x	x
CCOc1ccc(C(=O)c2ccc(O)c(O)c2O)cc1	-2%	x	u	-25%	x	u
SMILES	IMPase Li cell	IMPase cell inh	ALOX15B inhib	ALOX12 inhib	PNC assembly inh	HPGD inh
O=C(c1ccccc1)N1CCN(c2ccc(NCc3ccc4c(c3)OCO4)cc2)CC1	71%[38.3 µM]	22	20µM*	u	u	-18%
Cc1nnc(Sc2cc(NCCCO)c([N+](=O)[O-])c3nonc23)s1	29%	x	x	x	x	x
Cc1sc(NC(=O)C2CCCO2)c(C(N)=O)c1C (stereo not given)	14%	-3	x	0%	34	28µM*
COC(=O)[C@@]1(Cc2ccccc2)[C@H]2c3cc(C(=O)N(C)C)n(C[C@H](O)CO)c3C[C@H]2CN1C(=O)c1ccccc1	-13%	x	15%	4%	x	-7%
O=C(Cc1ccc(F)cc1)N1CCN=C1SCc1ccc([N+](=O)[O-])cc1	9%	-3	x	-1%	33	-10%
CC/C(=C(\c1ccccc1)c1ccc(OCCN(C)C)cc1)c1ccc(O)cc1	-2%	x	9%	-8%	x	-10%
CCOC(=O)c1sc(NC(=O)CN(CC(C)C)CC(C)C)c(C(=O)OCC)c1C	29%[38.3 µM]	2	13%	1%	-110*	u
CC(C)Oc1cccc(C(=O)Nc2ccc(-c3nc4cc(Cl)cc(Cl)c4o3)cc2)c1	x	-13	x	x	x	x
O=C(O)c1cccc(CN2CCCCC2)c1	1%	x	-2%[11.4 µM]	3%[11.4 µM]	x	-9%
Cc1cc(C)n(CC(O)CN2C(=O)NC(C)(C)C2=O)n1 (stereo not given)	20%[38.3 µM]	4	-3%	-1%	-107*	-15%
COc1cc(OC)c(Nc2cc(C)nc3ncnn23)cc1Cl	x	-1	x	x	x	x
COC(=O)[C@@]1(Cc2ccc(F)cc2)[C@@H]2C(=CC(=O)[C@H]2CC(=O)C(=O)N(C)C)CN1C(=O)c1ccccc1	0%	x	-3%	-2%	x	-2%
O=C(CC(c1ccccc1)c1ccccc1O)NCc1ccco1 (stereo not given)	0%[38.3 µM]	3	-9%	-6%	0	16µM*
COc1ccccc1CCNC(=O)C(C)Sc1nc(-c2ccccc2)cc(C(F)(F)F)n1 (stereo not given)	x	5	x	x	x	x
COCCNC(=O)c1ccc2c(c1)ncn2-c1ccc(F)c(F)c1	-17%[38.3 µM]	2	u	2%	69	2.5µM*
CCNc1ncc2nc(CCc3ccccc3)c(=O)n(C[C@H]3CCCO3)c2n1	0%	x	-4%	x	x	x
CCc1cccc(CC)c1NC(=O)CO/N=C(\C)c1cccs1	-2%	10	x	-2%	-1	0.63µM*
COc1cc(NC(=O)c2cccs2)c(C(=O)OCC(=O)NC(=O)NCc2ccccc2)cc1OC	u	8	-28%	-3%	u	u
Cc1ccc(OCCn2c(-c3ccc(Cl)cc3)nc3ccccc3c2=O)c(C)c1	x	-3	x	x	x	x
O=C(NCCN1C(=O)C2C3C=CC(C3)C2C1=O)Nc1cccnc1 (stereo not given)	0%[38.3 µM]	3	9%	0%	-28	3%
Cc1ccccc1OCc1n[nH]c(=S)n1Cc1ccccc1	21%	x	x	-23%	4	14µM*
COc1cc(C(=S)N2CCOCC2)cc(OC)c1OC(=O)Cc1ccc(F)cc1	-1%	x	x	-2%	-5	16µM*
COc1ccc(NC(=O)CSc2c3c(nc4ccccc24)CCCC3)c(OC)c1	4%	x	x	-1%	-113*	-7%
C[C@@H](CNC(N)=O)NC(N)=O	-4%	x	-1%[11.4 µM]	5%[11.4 µM]	x	-17%
CC(C)CCNC(=O)C(c1ccco1)N(Cc1ccccc1)C(=O)c1snc(C(N)=O)c1N (stereo not given)	16%[38.3 µM]	6	5%	-10%	-123*	-9%
CCc1c(-c2n[nH]c(=S)n2Cc2ccccc2)csc1C	11%	x	x	u	u	16µM*
COc1ccccc1-c1cc(C(F)(F)F)nc(S(=O)(=O)CCCC(=O)NC(C)C)n1	6%[38.3 µM]	6	2%	0%	7	u
Cn1cc(Br)c(C(=O)NC(=S)N2CCN(c3ccccn3)CC2)n1	-2%	x	x	-4%	-86*	-11%
O=C(Nc1ccc(N2CCCC2)cc1)C(Cl)c1ccccc1 (stereo not given)	49%[38.3 µM]	-3	13µM*	-10%	-7	-15%
